# HEK cytotox = Cytotoxic Profiling in HEK 293 Cell Line of Diverse Libraries Using Quantitative High-Throughput Screening. HEK 293 viability, ATP luminescence (CellTiter-Glo), 48-72 h. Potency, µM (top dose mostly 115 µM), for inactives: at the top dose activity change, negative = cytotoxicity, most hits filed as inhibitors. hit rate 6.6% among 94,000; also: nearly all actives have a fitted effect of over 60% in size
#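 Cells seeded first (HEK 293, 250 cells/well), then compound added by pintool. Incubation ran 48 or 72 hr at 37 degree Celsius. CellTiter-Glo was added and luminescence imaged after 10 min at room temperature.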
# FLuc inh = Firefly luciferase inhibition profiling of diverse chemical library using quantitative high-throughput screening. purified P. pyralis luciferase, luminescence, biochemical. Potency, µM (titrated, usually from 115 µM), actives largely listed as inhibitors. hit rate 2.5% among 76,000; also: nearly all actives have a fitted effect of over 65% in size
# Target sequence (P08659 whole entry, looked up): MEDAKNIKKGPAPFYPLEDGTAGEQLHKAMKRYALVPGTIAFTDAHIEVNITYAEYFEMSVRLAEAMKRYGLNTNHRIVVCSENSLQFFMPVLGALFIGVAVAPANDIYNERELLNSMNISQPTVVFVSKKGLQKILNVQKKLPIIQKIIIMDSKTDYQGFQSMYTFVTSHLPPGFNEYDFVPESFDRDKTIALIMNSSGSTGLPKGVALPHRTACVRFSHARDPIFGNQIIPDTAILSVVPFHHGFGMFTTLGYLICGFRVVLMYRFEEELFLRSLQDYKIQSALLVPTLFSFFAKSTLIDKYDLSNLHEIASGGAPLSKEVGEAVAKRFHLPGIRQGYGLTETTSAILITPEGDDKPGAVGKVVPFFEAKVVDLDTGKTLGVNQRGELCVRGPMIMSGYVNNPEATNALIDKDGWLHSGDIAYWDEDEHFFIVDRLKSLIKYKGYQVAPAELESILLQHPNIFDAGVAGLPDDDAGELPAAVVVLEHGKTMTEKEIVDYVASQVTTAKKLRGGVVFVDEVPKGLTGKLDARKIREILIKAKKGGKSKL
#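 Biochemical qHTS: compound (6-point titration) added to 10uM D-luciferin plus 10uM ATP in Tris acetate pH 7.5 buffer with Mg, Tween-20 and BSA, then purified enzyme at 10nM; light output imaged.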
# 3T3 cytotox = Cytotoxic Profiling in NIH 3T3 Cell Line of Diverse Libraries Using Quantitative High-Throughput Screening. NIH 3T3 viability, CellTiter-Glo ATP luminescence, 48-72 h. Potency, µM (top dose mostly 96.7 µM), without a hit: at the highest dose activity change, negative = cytotoxicity, actives largely listed as inhibitors. hit rate 4.3% among 94,000; also: nearly all actives have a fitted effect of over 55% in size
#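 NIH 3T3 cells at 400 cells/well received 23 nL of compound by pintool and were incubated 48 or 72 h at 37 °C. Viability was read as ATP-coupled CellTiter-Glo luminescence.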
# GPT2 inhibitor = Primary qHTS assay for inhibitors of Glutamate pyruvate transaminase 2 (GPT2); Alanine aminotransferase 2 (Homo sapiens), Q8TD30; Recombinant GPT2, coupled pyruvate oxidase/HRP Amplex Red fluorescence; Potency, µM (doses to about 57.7 µM), without a hit: at the top dose activity change, negative = inhibition, hits mostly inhibitors; hit rate 0.25% among 100,000; AID 1671188, 2021; also: nearly all actives have a fitted effect of over 60% in size
#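 GPT2 10ng/uL, a-KG 250uM, L-Ala 2mM, HEPES pH7.5 + 0.0001% Tween; 30 min RT. Then Amplex mix (PO/HRP/ThPP), 30 min RT dark, fluorescence. AOA 50uM used as positive control.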
# NPR1 antag = Natriuretic polypeptide receptor (hNpr1) antagonism - Primary qHTS. Atrial natriuretic peptide receptor 1 (Homo sapiens), P16066. HEK293 hNpr1 GloSensor cGMP, ANP-stimulated luminescence. Potency, µM (highest dose often 46.3 µM), without a hit: top-dose activity change, negative = inhibition, most hits filed as inhibitors. hit rate 1.6% among 76,000. AID 1347048, 2019; calls by dose curve; also: nearly all actives have a fitted effect of over 60% in size
#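 HEK293 cells stably expressing human Npr1 and cGMP GloSensor pGS-40F, loaded 2 h with 2% GloSensor reagent, given compound 30 min at room temperature. Luminescence read before and 20 min after 0.1 nM hNppA.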
# * marks the source's active call; other numbers are inactive results; i = inactive; ? = inconclusive; · = not tested or not shown; [ ] = dose if it differs, or a comment. Only some compounds are listed: those with a hit (about 10% of all), similar ones and a draw of the others. Unless noted, calls follow the shape of the dose curve; as a rule, active = well fitted curve in the direction sought with a large enough effect; inconclusive = small, poorly fitted or top-dose-only effect, or another doubt; inactive = no such curve, though single readings can be large; an effect the other way counts as inactive or inconclusive. % is scaled to controls: 0 for no effect and ±100 for the full control effect; potency is read from the fitted curve at half-maximal effect.
SMILES,HEK cytotox,FLuc inh,3T3 cytotox,GPT2 inhibitor,NPR1 antag
O=C(C1CCCN(c2nccc(Nc3ccccc3F)n2)C1)N1CCOCC1 (stereo not given),?,·,-26%,i,·
Cc1ccc(NC(=O)c2ccc3c(c2)N(C)C2CCCCN2C3=O)cc1Cl (stereo not given),?,?,-18%,-2%,-8%
Fc1ccc(-c2noc([C@@H]3Cc4nc[nH]c4CN3CCCc3ccccc3)n2)cc1Cl,?,?,?,-25%,-12%
O=C(NCc1ccc(F)cc1)N1CC(c2noc(C3CCCN3CC3CC3)n2)C1 (stereo not given),1%,i,-14%,2%,5%
CCOc1ccccc1NC(=O)N1CC[C@@H](c2nc(C)no2)[C@@H](NC(=O)C2CC2)C1,13%,i,-5%,-1%,-11%
Cc1nnc(-c2cc(-c3cccnc3)ccn2)n1CCN1CCOCC1,5%[172 µM],i,?,3%[88.5 µM],3%[70.6 µM]
COCCNc1ncc(-c2cccc(OC)c2)c2c1OCC2,?,18µM*,?,?,-3%[70.6 µM]
Fc1ccc(CN2CC[C@H](c3nc4ccccc4s3)C2)cc1F,100µM*,45µM*,?,1%[88.5 µM],-6%[70.6 µM]
C[C@@H](NC(=O)C[C@@H]1c2nc(-c3cccnc3)sc2C[C@@H]2[C@](C)(CO)[C@H](O)CC[C@]21C)c1ccccc1,?,i,20µM*,-2%,-4%
CCc1cccc(NC(=O)Cn2c(Nc3cc(C)cc(C)c3)nc(C)cc2=O)c1,40µM*,i,-14%,1%,-2%
COc1cccc(-c2ccc(CN3CCCC3C(=O)NCC(F)F)cc2)c1 (stereo not given),?,·,?,3%,·
COc1ccc(OC)c(S(=O)(=O)N2CCCOCCNC(=O)[C@@H]3CCC[C@@H]32)c1,i,i,-11%,-7%,0%
O=C(c1ccccc1Cl)N1CCN(c2cc(-c3ccccc3)[nH]n2)CC1,20µM*,i,?,?,-13%
O[C@@H]1C[C@@H](c2nc(Cc3ccc(F)cc3Cl)no2)N(Cc2ccc(OC(F)(F)F)cc2)C1,40µM*,i,?,1%,-12%
Cc1ccc(S(=O)(=O)N2CCC(OC3CCN(Cc4ccccc4)CC3)CC2)c(C)c1,?,i,32µM*,i,-16%
CN(C)[C@@H]1CO[C@H](CNC(=O)c2ccncc2)[C@H]1O,i,i,i,-3%[88.5 µM],-4%[70.6 µM]
CN1c2cc(C(=O)Nc3ccc(Cl)cc3)ccc2C(=O)N2CCCCC21 (stereo not given),?,?,?,i,0%
COc1ccc(-c2cc(N3CCC(NC(=O)c4cc(C)ccc4C)C3)n[nH]2)cc1 (stereo not given),?,i,?,-18%,-11%
COc1ccc(-c2cnc3[nH]cc(CC(N)=O)c3c2)cc1OC,?,i,10µM*,-1%[88.5 µM],-2%[70.6 µM]
CN(C)c1ncc2c(n1)C(C)(C(=O)NCc1cccc(Cl)c1)CCC2 (stereo not given),100µM*,i,?,4%[88.5 µM],-22%[70.6 µM]
CCCCCNc1ncnc2c1CN(C1CCCNCC1)C(=O)CN2C (stereo not given),-4%,·,-6%,i,·
COc1ccc(C(=O)N2CCN3C(=O)N(Cc4ccc(C)cc4)C[C@H]3C2)cc1,?,i,-26%[138 µM],3%[88.5 µM],4%[70.6 µM]
Cc1ccc(C(=O)N(C)Cc2ccc(-c3ccccc3)cc2)cc1,89µM*,i,?,i,-12%[70.6 µM]
O=C(Nc1nccs1)[C@@H]1C[C@@H](c2cccc(C(F)(F)F)c2)N(CC2CCOCC2)C1,?,i,79µM*,-5%[88.5 µM],-20%[70.6 µM]
CN(Cc1cccnc1)c1nc2c(c(=O)[nH]1)CCN(Cc1ccccc1C(F)(F)F)CC2,20µM*,i,?,i,?
SMILES,HEK cytotox,FLuc inh,3T3 cytotox,GPT2 inhibitor,NPR1 antag
COC(=O)[C@@H]1Cc2ncn(Cc3ccc(OC)cc3)c2CN1C(=O)COc1ccccc1,?,i,?,i,1%
O=C(C[C@@H]1CCNC[C@@H]1Cc1cc(CC2CCCCC2)on1)NCc1ccco1,45µM*,i,100µM*,i,?
O=C1COc2ccc(-c3cn[nH]c3)nc2CN1Cc1ccccc1,?,i,28µM*,i,-8%[70.6 µM]
COc1cccc(-c2ccc(CN3CCCC(NC(=O)c4ccc(C(F)(F)F)cc4)C3)cc2)c1 (stereo not given),-33%,·,-24%,i,·
O=C1CCCCN1CCNc1ccc(-c2nc(-c3ccccc3F)no2)cn1,?,14µM*,?,i,-29%
CC1=C[C@@H](CNC(=O)CCC(=O)O)[C@H](C(C)C)C[C@H]1Cc1nc2ccncc2[nH]1,i,i,3%[138 µM],-8%[88.5 µM],7%[70.6 µM]
CN1c2cccnc2CN(CC2CCCCC2)CC[C@H]1CO,?,i,50µM*,0%[88.5 µM],-2%[70.6 µM]
COc1ccc(C(=O)N[C@@H]2CN(Cc3ccccc3)C[C@H]2CN(C)C)cc1F,6.3µM*,·,20µM*,2%,·
Cn1ccc(NC(=O)[C@@H]2C[C@@H](c3ccc(F)cc3)N(CCOc3ccccc3)C2)n1,?,i,?,-6%[88.5 µM],-29%[70.6 µM]
COc1cc(NC(=O)c2cc3n(n2)CC(c2ccc(Cl)cc2)OC3)cc(OC)c1OC (stereo not given),45µM*,i,?,-15%,-22%
COc1ccc(OC)c(S(=O)(=O)N2CCC(c3nc(-c4cccn4C)no3)CC2)c1,40µM*,·,?,-9%,·
CCc1noc([C@@H]2CC(F)(F)CN2C(=O)C2CCNCC2)n1,i,i,i,i,1%
CC(=O)N1CCC(CC(=O)N2C[C@@H](Oc3ccccc3)C[C@H]2C(=O)N2CCOCC2)CC1,-1%,·,-10%,-2%,·
CC(C)c1ccc(CN2CCCC3(CCN(c4ncccc4C(N)=O)C3)C2)cc1 (stereo not given),40µM*,i,?,i,-7%
O=C(O)CCC(=O)N1C[C@@H]2OCC(=O)N(c3ccccc3)[C@@H]2C1,-6%[172 µM],i,-1%[174 µM],2%[88.5 µM],3%[70.6 µM]
O=C1[C@@H]2C[C@@H](CN2C2CCCC2)Oc2ccccc2N1Cc1ccccc1,100µM*,i,?,-19%[88.5 µM],-29%[70.6 µM]
O=C(COc1ccccc1)NC[C@H]1COCc2nc3cc(F)ccc3n21,79µM*,i,?,0%[88.5 µM],?
O=C(NCc1ccc2c(c1)OCO2)C1CCN(c2nccc(Nc3ccccc3Cl)n2)CC1,28µM*,·,35µM*,0%,·
COc1cccc(Nc2cnc3ccc(N4CCOCC4)nn23)c1,-25%[172 µM],i,?,?,-2%[70.6 µM]
COc1ccc(CNC(=O)C[C@@H]2CCNC[C@@H]2Cc2cc(COc3ccccc3)on2)cc1,?,i,25µM*,-2%,-24%
Cc1cccc(C2CCCN(C(=O)c3cn(CCc4ccccc4)nn3)C2)c1 (stereo not given),40µM*,i,?,-13%,-4%
